In PubChem BioAssay (Tox21):
Activity calls are given as the source filed them. Calls come from the whole dose curve; as a rule, active = well fitted curve in the direction sought with a large enough effect in the repeat runs; inconclusive = weak or mixed curves; inactive = flat fitted curve, though single readings scatter.

Assay: qHTS assay to test for compound auto fluorescence at 460 nm (blue) in HepG2 cells (AID 720687)
Conditions: autofluorescence 405/460 nm, 1 h; series mostly up to 91.3 µM; fluorescence, % of fluorescent control: at the top concentration
Text: U.S. Tox21 Program National Center for Advancing Translational Sciences [NCATS] NIH Chemical Genomics Center [NCGC] U.S. Environmental Protection Agency [EPA] National Institutes of Environmental Health Sciences [NIEHS] National Toxicology Program [NTP] U.S. Food and Drug Administration [FDA] Tox21 Assay Overview: Compound auto fluorescence often interferes with screening of the compound library against various biological targets and signaling pathways. Some of these compounds may have fluorophoric properties. Such properties may interfere with the assay outputs resulting in false positives and/or negatives. To decrease such complications and ensure the compound activities are relevant in terms of biological response, the Tox21 10K compound library was screened for auto fluorescence. From the fluorophores used as reporter signals in our screening assays, the auto fluorescence equivalencies of compounds against three fluorophores have been evaluated: Triamterene, Fluorescein and Rose Bengal sodium for blue, green and red fluorescence, respectively. The fluorescence intensities were measured using Excitation/Emission wavelengths at 405/460nm, 485/535nm and 540/590nm for blue, green and red labels, respectively. This assay includes the blue fluorescence data.
Tox21 Assay Protocol Summary: 2,000 HepG2 cells in 5 uL of culture medium (MEM containing 10% FBS) per well were dispensed into black wall/clear bottom 1536-well plates using a Multidrop Combi Dispenser (ThermoFisher Scientific, Waltham, MA). The assay plates were incubated overnight at 37 C to allow cell attachment to the well bottom, followed by the transfer of 23 nL compound or DMSO vehicle by a pintool work station (Kalypsys , San Diego, CA). After the assay plates were incubated for 1 hr at 37 C and 5% CO2, fluorescence intensities in the assay plates were measured by an Envision (PerkinElmer, Shelton, CT) plate reader using three labels for measuring blue, green and red fluorescence at […] 460, 535 and 590 nm respectively.
% is set by controls: 0 for no effect and ±100 for the full control effect.

Compound | fluorescence, % of fluorescent control | Potency
Cc1ccc(O)c(N)c1 | 0.528% (inactive) | 
CCCCC/C=C\C/C=C\CCCCCCCC(=O)O |  | inactive
Cc1nc(-c2ccc(Cl)cc2)oc1COC(C)(C)C(=O)O | -0.0548% [at 46 µM] (inactive) | 
CCC(CC)(CC(=O)Nc1cccc(/C=C/c2nc(C3CCC3)cs2)c1)C(=O)O | 0.262% [at 46 µM] (inactive) | 
CCCCC(CC)CN1CN(CC(CC)CCCC)CC(C)(N)C1 (stereo not given) | -0.0067% [at 18.6 µM] (inactive) | 
CCC(C)n1ncn(-c2ccc(N3CCN(c4ccc(OC[C@H]5CO[C@](Cn6cncn6)(c6ccc(Cl)cc6Cl)O5)cc4)CC3)cc2)c1=O (stereo not given in full) | -0.0885% [at 46 µM] (inactive) | 
Nc1ccc(Oc2ccc(Cl)cc2)cc1 | 0.0218% (inactive) | 
ClCCl | -0.221% (inactive) | 
CC/C=C\CCCCCO | -0.0957% (inactive) | 
CC[C@H](C)COC(=O)/C=C/c1ccc(N=Cc2ccc(OC)cc2)cc1 | 4.81% (inactive) | 
COc1ccc(-c2coc3cc(O)ccc3c2=O)cc1 | 0.661% (inactive) | 
O=C(O)[C@H](O)[C@@H](O)[C@H](O[C@@H]1O[C@H](CO)[C@H](O)[C@H](O)[C@H]1O)[C@H](O)CO | 0.0744% [at 18.6 µM] (inactive) | 
COc1cccc2c1C(=O)c1c(O)c3c(c(O)c1C2=O)C[C@@](O)(C(C)=O)C[C@@H]3O[C@H]1C[C@H](N)[C@H](O)[C@H](C)O1 |  | inactive
S=C([S-])NCCNC(=S)[S-].S=C([S-])NCCNC(=S)[S-].[Mn+2].[Zn+2] | 0.0447% [at 46 µM] (inactive) | 
CC(C(=O)O)c1ccc2c(c1)[nH]c1ccc(Cl)cc12 (stereo not given) | 0.136% [at 46 µM] (inactive) | 
c1ccc(C(O[C@@H]2CCCN(CCc3ccc4c(c3)OCO4)C2)c2ccccc2)cc1 | -0.107% (inactive) | 
C=CC(=O)OCCOC(=O)C=C | -0.0763% (inactive) | 
O=[N+]([O-])c1ccc(O)cc1C(F)(F)F | -0.622% (inactive) | 
OC1CCCc2ccccc21 (stereo not given) | 0.0901% (inactive) | 
CCC(C)(CCC(C)C)C(=O)[O][Sn]([CH3])([CH3])[O]C(=O)C(C)(CC)CCC(C)C (stereo not given) | 0.0234% (inactive) | 

Compound | fluorescence, % of fluorescent control | Potency
CCN(CC)C(=O)c1cc(S(=O)(=O)Cc2ccccc2)c(N2CCC(c3ccccc3)CC2)cc1N(CC)CCN(C)C |  | inactive
OC[C@H]1O[C@H](O[C@H]2O[C@H](CO)[C@@H](O)[C@H](O)[C@H]2O)[C@H](O)[C@@H](O)[C@@H]1O | 0.0557% (inactive) | 
CCCCCCCCCCCC(=O)OCC(C)OC(=O)CCCCC(=O)O (stereo not given) | -0.172% [at 46 µM] (inactive) | 
Cc1ccc(C(=O)O)cc1 | -0.0312% [at 95.7 µM] (inactive) | 
Cc1cc(-c2ccc(N=Nc3cc(S(=O)(=O)O)c4ccccc4c3N)c(C)c2)ccc1N=Nc1cc(S(=O)(=O)O)c2ccccc2c1N | 0.0223% (inactive) | 
C#C[C@]1(OC(C)=O)CC[C@H]2[C@@H]3CCC4=C/C(=N/O)CC[C@@H]4[C@H]3CC[C@@]21CC | -0.199% [at 46 µM] (inactive) | 
C=Cc1ccccc1C=C | -0.0066% [at 354 µM] (inactive) | 
O=C(O)c1cccc(C(F)(F)F)c1 | -0.429% (inactive) | 
O=[N+]([O-])c1ccc(F)c(Cl)c1 | 0.0815% (inactive) | 
Cc1cc(-n2nc3ccc(Cl)cc3n2)c(O)c(C(C)(C)C)c1 | -0.0575% [at 46 µM] (inactive) | 
Cc1c2ccccc2c(C)c2c1ccc1ccccc12 |  | inactive
CNc1ccc([N+](=O)[O-])cc1 | -0.401% (inactive) | 
O=C(Oc1ccccc1)Oc1ccccc1 | 0.103% (inactive) | 
COC(=O)c1ccccc1OC | 0.0105% (inactive) | 
O=c1[nH]c2ccccc2n1CCCN1CCN(C(c2ccccc2)c2ccccc2)CC1 | -0.0152% [at 46 µM] (inactive) | 
CCCC1CCC(=O)CC1 | -0.009% (inactive) | 
CCCC[P+](C)(CCCC)CCCC | 0.0845% [at 95.7 µM] (inactive) | 
[Cl][Pt-2]([Cl])([Cl])[Cl] | -0.0291% (inactive) | 
CCCCCCOC(=O)C(C)CC (stereo not given) | 0.0403% (inactive) | 
Nc1cc(Cl)c(O)c(Cl)c1 | 0.844% (inactive) | 
